Source: PubChem BioAssay (Tox21)
Inconclusive results are not listed. A structure can be active in one record and inactive in another. Activity calls are given as the source filed them. Unless noted, the call rests on the fitted dose curve; in most records, active means well fitted curve in the direction sought with a large enough effect in the repeat runs; inconclusive means weak or mixed curves; inactive means no such curve, though single readings can be large; an effect the other way counts as inactive or inconclusive.

Tests used:
[1] = qHTS assay to identify small molecule agonists of the peroxisome proliferator-activated receptor delta (PPARd) signaling pathway - cell viability counter screen (AID 743211); further: nearly all actives have a fitted effect of over 55% in size
Summary of the method: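 Tox21 library compounds, delivered in DMSO, were incubated 17 h with PPARd-bla HEK293H cells; cytotoxicity was taken from CellTiter-Glo luminescence read 30 min after reagent addition.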

[2] = target: Peroxisome proliferator-activated receptor delta (Homo sapiens) (UniProt Q03181); test: qHTS assay to identify small molecule agonists of the peroxisome proliferator-activated receptor delta (PPARd) signaling pathway (AID 743212; calls by dose curve)
Summary of the method: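 Read-out: beta-lactamase FRET fluorescence after 2 h room-temperature incubation with LiveBLAzer B/G substrate. Cells were HEK293H carrying a UAS-bla reporter for PPARd, treated at 37 C with DMSO-dissolved compounds.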

[3] = qHTS assay to identify small molecule antagonists of the peroxisome proliferator-activated receptor delta (PPARd) signaling pathway - cell viability counter screen (AID 743213); further: nearly all actives have a fitted effect of over 50% in size
Summary of the method: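 HEK293H PPARd UAS-bla cells, 5 h pre-incubation, compound + L165041 300 nM final, 17 h 37 C; B/G FRET substrate 2 h RT; then CellTiter-Glo 30 min RT, luminescence.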

[4] = target: Peroxisome proliferator-activated receptor delta (Homo sapiens) (UniProt Q03181); test: qHTS assay to identify small molecule antagonists of the peroxisome proliferator-activated receptor delta (PPARd) signaling pathway (AID 743215; active means well fitted inhibition curve with a large enough effect in the signal ratio in the repeat runs, not every such curve was filed as active; the % refers to the signal ratio;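 further: cells stimulated with agonist L165041 at 300 nM final during compound exposure; series mostly up to about 62 µM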)
Summary of the method: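 Cells: HEK293H with a UAS-driven beta-lactamase reporter responsive to PPARd. Compounds were co-added with L165041 (300 nM, final) and incubated 17 h at 37 C before a 2 h room-temperature FRET substrate step and fluorescence reading.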

[5] = target: Bile acid receptor (Homo sapiens) (UniProt Q96RI1); test: qHTS assay to identify small molecule antagonists of the farnesoid-X-receptor (FXR) signaling pathway (AID 743217; active means well fitted inhibition curve with a large enough effect in the signal ratio in the repeat runs, not every such curve was filed as active; the % refers to the signal ratio)
Summary of the method: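 Cells carrying a UAS-driven beta-lactamase reporter (GeneBLAzer FXR-UAS-bla HEK 293T) were plated and rested 5 h at 37 °C. Compounds in DMSO were added alongside chenodeoxycholic acid agonist at 50 uM final and left 16 h at 37 °C before FRET substrate readout.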

[6] = qHTS assay to identify small molecule agonists of the farnesoid-X-receptor (FXR) signaling pathway - cell viability counter screen (AID 743218); further: nearly all actives have a fitted effect of over 45% in size
Summary of the method: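 Cells were seeded, left 5 h at 37 C and 5% CO2, then dosed with compound in DMSO for 16 h. After the beta-lactamase FRET read, CellTiter-Glo was added and luminescence measured 30 min later.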

[7] = qHTS assay to identify small molecule antagonists of the farnesoid-X-receptor (FXR) signaling pathway - cell viability counter screen (AID 743221; active means well fitted cell-killing curve with a large enough effect in the repeat runs, not every such curve was filed as active; further: nearly all actives have a fitted effect of over 50% in size)
Summary of the method: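 Cytotoxicity is taken from ATP luminescence (CellTiter-Glo, 30 min, room temperature) in FXR-bla HEK 293T cells previously incubated 16 h at 37 C with compound and chenodeoxycholic acid at 50 uM final.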

[8] = target: Vitamin D3 receptor (Homo sapiens) (UniProt P11473); test: qHTS assay to identify small molecule agonists of the vitamin D receptor (VDR) signaling pathway (AID 743222; calls by dose curve)
Summary of the method: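 Cells carrying a VDR-driven beta-lactamase reporter are seeded at 2,000 per well and rested 4 h. Compounds in DMSO are added for 16 h at 37C, and FRET substrate fluorescence is measured after 2 h at room temperature.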

[9] = target: Vitamin D3 receptor (Homo sapiens) (UniProt P11473); test: qHTS assay to identify small molecule antagonists of the vitamin D receptor (VDR) signaling pathway (AID 743223; active means well fitted inhibition curve with a large enough effect in the signal ratio in the repeat runs, not every such curve was filed as active; the % refers to the signal ratio)
Summary of the method: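 Quantitative HTS in VDR-bla reporter cells stimulated with 1alpha,25-dihydroxyvitamin D3, 3 nM final. Compound exposure 16 h, 37C, 5% CO2. Read-out: beta-lactamase FRET substrate fluorescence, 2 h RT.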

[10] = qHTS assay to identify small molecule agonists of the vitamin D receptor (VDR) signaling pathway - cell viability counter screen (AID 743224); further: series mostly up to about 63 µM; nearly all actives have a fitted effect of over 50% in size
Summary of the method: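 Cells: VDR-bla, 2,000/well, settled 4 h. Treatment: compounds in DMSO, 16 h, 37C/5% CO2. Readout: CellTiter-Glo luminescence after 30 min RT.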

[11] = qHTS assay to identify small molecule antagonists of the vitamin D receptor (VDR) signaling pathway - cell viability counter screen (AID 743225); further: nearly all actives have a fitted effect of over 50% in size
Summary of the method: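 Same-well multiplex: following 16 h treatment of HEK 293T cells carrying a UAS-driven beta-lactamase reporter with compound and agonist (3 nM final), and a 2 h FRET substrate step, CellTiter-Glo was added and luminescence read after 30 min.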

[12] = qHTS assay to identify small molecule agonists of the NFkB signaling pathway - cell viability counter screen (AID 1159515; calls by dose curve; further: series mostly up to about 61 µM; nearly all actives have a fitted effect of over 55% in size)
Summary of the method: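 Cells are seeded (2,000 NFkB-bla ME-180 per well), rested overnight, and dosed with DMSO-dissolved compounds for 5 hr at 37 C. Viability is then read by CellTiter-Glo luminescence after 30 min at room temperature.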

[13] = qHTS assay to identify small molecule agonists of the endoplasmic reticulum stress response signaling pathway (AID 1159516; active means well fitted activation curve with a large enough effect in the signal ratio in the repeat runs, not every such curve was filed as active; the % refers to the signal ratio)
Summary of the method: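 Cells are seeded at 1,500 per well and incubated overnight. Compounds in DMSO are added for 5 hr at 37 C, then beta-lactamase FRET substrate for 2 hr at room temperature, and fluorescence at 460 and 530 nm is measured.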

[14] = qHTS assay to identify small molecule agonists of the endoplasmic reticulum stress response signaling pathway - cell viability counter screen (AID 1159517; calls by dose curve)
Summary of the method: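 Steps: seed 1,500 ESRE-bla HeLa cells per well; incubate overnight at 37 C, 5% CO2; add compounds in DMSO for 5 hr; run FRET substrate 2 hr RT; add CellTiter-Glo, wait 30 min, read luminescence.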

[15] = qHTS assay to identify small molecule antagonists of the retinoid-related orphan receptor gamma (ROR-gamma) signaling pathway - cell viability counter screen (AID 1159520); further: nearly all actives have a fitted effect of over 50% in size
Summary of the method: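 Tet-on ROR gamma CHO cells were given compounds for 2 hr, then doxycycline hyclate at 1 uM final, and incubated 16 hr at 37 C. Viability was measured as ATP content by CellTiter-Glo luminescence.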

[16] = target: Nuclear receptor ROR-gamma (Homo sapiens) (UniProt P51449); test: qHTS assay to identify small molecule antagonists of the retinoid-related orphan receptor gamma (ROR-gamma) signaling pathway (AID 1159521; further: nearly all actives have a fitted effect of over 50% in size; further: potency means the concentration at half of the fitted maximal effect)
Summary of the method: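 Inducible-expression reporter assay: doxycycline (1 uM final) switched on RORγ in CHO cells bearing a ROR response element-luciferase construct, with test compounds present from 2 h beforehand. Decreased luminescence after 16 h defined antagonist activity.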

[17] = qHTS assay to identify small molecule agonists of the AP-1 signaling pathway - cell viability counter screen (AID 1159525; calls by dose curve; further: nearly all actives have a fitted effect of over 55% in size; further: potency means the concentration at half of the fitted maximal effect)
Summary of the method: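 Same-well cytotoxicity counter screen of the Tox21 10K library in ME-180 cells. The readout is ATP-dependent luminescence after 5 h compound treatment. Data are normalised to DMSO and tetra n-octyl ammonium bromide controls.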

[18] = qHTS assay to identify small molecule agonists of the AP-1 signaling pathway (AID 1159526; calls by dose curve)
[19] = target: Retinoic acid receptor RXR-alpha (Homo sapiens) (UniProt P19793); test: qHTS assay to identify small molecule agonists of the RXR signaling pathway (AID 1159527; calls by dose curve; further: nearly all actives have a fitted effect of over 35% in size; further: potency means the concentration at half of the fitted maximal effect)
Summary of the method: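 Compounds in DMSO were added to RXR-alpha-UAS-bla HEK 293T cells kept in 2% charcoal-stripped serum, and incubated 16 hr at 37 C with 5% CO2. Reporter signal came from a 2 hr B/G FRET substrate step.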

[20] = qHTS assay to identify small molecule agonists of the RXR signaling pathway - cell viability counter screen (AID 1159529); further: nearly all actives have a fitted effect of over 50% in size; further: potency means the concentration at half of the fitted maximal effect
Summary of the method: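 Counter screen: CellTiter-Glo luminescence. Cells: RXR-alpha-UAS-bla HEK 293T. Medium: 2% charcoal-stripped FBS. Treatment: 16 h, 37 C. Reagent incubation: 30 min, RT.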

Measured: Potency

Bile acid receptor (Homo sapiens), sequence (Q96RI1 whole entry, looked up): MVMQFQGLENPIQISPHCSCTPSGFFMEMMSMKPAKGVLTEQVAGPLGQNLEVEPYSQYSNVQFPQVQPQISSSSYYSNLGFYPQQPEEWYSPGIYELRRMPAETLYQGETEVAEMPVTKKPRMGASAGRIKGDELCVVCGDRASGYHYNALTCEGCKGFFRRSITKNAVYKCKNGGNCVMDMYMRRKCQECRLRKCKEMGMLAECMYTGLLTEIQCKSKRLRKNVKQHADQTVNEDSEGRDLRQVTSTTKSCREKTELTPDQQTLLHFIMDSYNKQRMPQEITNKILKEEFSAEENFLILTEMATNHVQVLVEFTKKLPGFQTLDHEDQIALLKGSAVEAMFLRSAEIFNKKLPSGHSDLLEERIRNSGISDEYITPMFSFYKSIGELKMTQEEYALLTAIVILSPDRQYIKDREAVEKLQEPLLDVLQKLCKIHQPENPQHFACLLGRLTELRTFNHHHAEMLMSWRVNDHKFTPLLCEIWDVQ
Vitamin D3 receptor (Homo sapiens), sequence (P11473 whole entry, looked up): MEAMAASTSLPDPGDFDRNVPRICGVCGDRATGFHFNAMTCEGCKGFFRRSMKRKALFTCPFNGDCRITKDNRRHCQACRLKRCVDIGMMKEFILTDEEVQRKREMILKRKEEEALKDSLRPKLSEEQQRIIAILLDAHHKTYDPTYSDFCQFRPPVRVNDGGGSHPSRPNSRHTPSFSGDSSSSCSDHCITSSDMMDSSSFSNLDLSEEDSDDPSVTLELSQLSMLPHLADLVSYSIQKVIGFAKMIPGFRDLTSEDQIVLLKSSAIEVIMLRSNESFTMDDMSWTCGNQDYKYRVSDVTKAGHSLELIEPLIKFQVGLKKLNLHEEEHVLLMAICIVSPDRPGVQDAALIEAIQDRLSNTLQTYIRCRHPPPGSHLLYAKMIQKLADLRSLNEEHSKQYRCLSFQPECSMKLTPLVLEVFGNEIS
Peroxisome proliferator-activated receptor delta (Homo sapiens), sequence (Q03181 whole entry, looked up): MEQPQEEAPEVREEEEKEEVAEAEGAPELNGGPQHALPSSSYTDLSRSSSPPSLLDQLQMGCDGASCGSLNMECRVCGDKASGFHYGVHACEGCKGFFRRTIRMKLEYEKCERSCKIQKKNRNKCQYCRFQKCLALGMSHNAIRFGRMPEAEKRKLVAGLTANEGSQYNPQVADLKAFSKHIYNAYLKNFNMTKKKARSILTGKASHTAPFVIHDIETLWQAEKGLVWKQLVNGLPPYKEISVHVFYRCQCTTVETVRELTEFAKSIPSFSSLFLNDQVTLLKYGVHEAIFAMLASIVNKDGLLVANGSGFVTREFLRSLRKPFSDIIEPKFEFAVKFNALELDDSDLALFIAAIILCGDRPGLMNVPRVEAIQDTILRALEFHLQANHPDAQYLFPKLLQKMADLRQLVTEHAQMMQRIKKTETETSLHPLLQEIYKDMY
Retinoic acid receptor RXR-alpha (Homo sapiens), sequence (P19793 whole entry, looked up): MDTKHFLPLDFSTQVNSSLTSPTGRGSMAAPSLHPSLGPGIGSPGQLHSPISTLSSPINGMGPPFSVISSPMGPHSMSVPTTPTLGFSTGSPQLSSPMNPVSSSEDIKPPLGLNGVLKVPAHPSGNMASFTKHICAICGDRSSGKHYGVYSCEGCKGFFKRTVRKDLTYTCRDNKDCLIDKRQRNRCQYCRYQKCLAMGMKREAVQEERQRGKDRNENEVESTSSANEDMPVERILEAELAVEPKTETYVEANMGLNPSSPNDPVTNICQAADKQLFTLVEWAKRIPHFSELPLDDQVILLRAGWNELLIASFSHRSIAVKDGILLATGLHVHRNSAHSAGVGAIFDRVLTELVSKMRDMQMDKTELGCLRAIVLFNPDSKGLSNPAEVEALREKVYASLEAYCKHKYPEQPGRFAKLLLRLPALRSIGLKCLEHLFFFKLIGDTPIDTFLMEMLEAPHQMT

CCOC(=O)CC(=O)OCC
inactive: all assays above

CC1=CC(=O)CC(C)(C)C1
25.3 µM (active) and inactive: [17] | [20]
2.5 µM (active) and inactive: [16]
not listed: [5]
inactive: all other assays above

CCCOCC(C)O (centres undefined)
not listed: [5]
inactive: all other assays above

Cc1ccccc1C=O
not listed: [5]
inactive: all other assays above

O=[N+]([O-])c1ccccc1C(F)(F)F
not listed: [5]
inactive: all other assays above

O=C(Cl)c1ccc(C(=O)Cl)cc1
not listed: [5]
inactive: all other assays above

C=C(CC(=O)O)C(=O)O
inactive: all assays above

COC(=O)CCCCC(=O)OC
inactive: all assays above

OB(O)O
active: [19] 15.5 µM
inactive: all other assays above

CCCCCCC(=O)O
inactive: all assays above

CC(C=O)Cc1ccc(C(C)(C)C)cc1 (centres undefined)
not listed: [9]
inactive: all other assays above

OC[C@H]1O[C@@H](Oc2ccc(O)cc2)[C@H](O)[C@@H](O)[C@@H]1O
not listed: [5]
inactive: all other assays above

CN=C(NC#N)NCCSCc1nc[nH]c1C
inactive: all assays above

CC(=O)OC/C=C(\C)CCC=C(C)C
not listed: [5] | [8] | [9]
inactive: all other assays above

CC(=O)c1nccs1
not listed: [5]
inactive: all other assays above
